The record followed here is ChEMBL document CHEMBL4513216, “Probing the Open Global Health Chemical Diversity Library for Multistage-Active Starting Points for Next-Generation Antimalarials” (ACS Infect Dis, 2020).

Among all 69,000 compounds or so, about 8,600 (12%) showed an effect of 50% or more. Many of the other results were omitted from the sample, so strong results are more common in it than they were.

This assay has as its system Plasmodium berghei. Put plainly: Screen against P. berghei liver stage (PbLuc), transformed with Luciferase, at 10uM. It counts as functional, HepG2. The conditions noted are these: tested at 10 uM.
Take `CS(=O)(=O)N1C[C@H]2CC[C@@H](C1)N(C/C=C/c1ccc(F)cc1)C2`: the INHIBITION was 31.7%.

In the case of `CC(=O)NCC1CCC2(CCN(c3ncc(C)cn3)CC2)O1` (centres undefined), the INHIBITION was -4.21%.

As to `O=C(CC1CCCCC1)N1CCOCC1CO` (centres undefined), the INHIBITION was -40%.

Take `CC(NC1CCN(CCc2ccncc2)CC1)c1cnn(C(C)C)c1` (centres undefined): the INHIBITION is listed as 37.9%.

For `Cn1cnc2c(-c3cccnc3)nc(C3CCNCC3)cc21`, the INHIBITION came out at 48.4%.

On to `CN(CCc1ccncc1)C(=O)c1sccc1OC(F)F`, for which the INHIBITION was -2.97%.

Take `O=C(NCc1cc[nH]n1)N1CCCC(N2CCCC2)C1` (centres undefined): the INHIBITION is given as 16.9%.

For `CCc1nc(CN2CCCN(C(=O)c3ccco3)CC2)cs1`, the INHIBITION was found to be 53.9%.

Turning to `CC(=O)N1CCCC1c1nc(C)cc(-c2ccc(F)cc2)n1` (centres undefined), the INHIBITION was 48.4%.

With `Cc1ncsc1C(=O)N1CCN(Cc2ccccc2)CC1C` (centres undefined), the INHIBITION is on record as 23.8%.

As to `CC(C)C(Sc1nnc(NC2CC2)s1)C(=O)NCc1cccnc1` (centres undefined), the INHIBITION was determined as -26.7%.

Consider `Cn1cc(C(=O)N2CCOc3cc(F)ccc32)ccc1=O`, for which the INHIBITION is 16.1%.

In the case of `Cc1nc(NC(=O)c2c(-n3cnnn3)sc3c2CCCC3)sc1C`, the INHIBITION came out at 93.7%.

Take `O=C(NCC1CC1)[C@@H]1CCO[C@@H]2CCN(c3ncccn3)C[C@@H]21`: the INHIBITION was 44.2%.

Consider `Cc1cc(NC(=O)C(C)Oc2ccc3c(c2)OCO3)no1` (centres undefined), for which the INHIBITION was 14.6%.

As for `COc1ccc(C2OC(COc3ccccc3Br)=NN2C(C)=O)cc1` (centres undefined), the INHIBITION is -52.1%.

For `Cc1cc(C(=O)N2CCn3nc(C(=O)NC4CC4)cc3C2)nc(C)n1`, the INHIBITION amounted to 34.2%.

Regarding `CC(=O)N1C[C@H](NC(=O)c2cscn2)[C@@H]2OCCC[C@@H]21`, the INHIBITION is reported as 42.6%.

`O=C(CCn1cnc2ccccc21)N1CCN2CCCCC2C1` (centres undefined): the INHIBITION was 40.1%.

`O=C1CCC2(CCN(Cc3ncccn3)CC2)CN1CCCO`: the INHIBITION is reported as -33.5%.

With `CN1CCC(O)(CNCc2ccc(F)c(C(F)(F)F)c2)CC1`, the INHIBITION came out at 48.4%.

On to `Cc1noc(C)c1CC(=O)N1CC[C@@](C)(O)[C@H](Oc2ccccc2)C1`, for which the INHIBITION is 41.55%.

For the compound `COCCc1noc(CN2CCCC2Cn2nc(C)cc2C)n1` (centres undefined), the INHIBITION turned out to be 1.75%.

In the case of `O=C1CCCN1CCN1CC[C@@]2(O)CCN(c3ncccn3)C[C@H]2C1`, the INHIBITION came to 51.2%.

For the compound `O[C@H]1CN(Cc2cccc(C(F)(F)F)c2)CC[C@@]12CCCO2`, the INHIBITION is listed as 37.6%.

Consider `Cc1ccccc1C(=O)N1CCC2(CCC(C(=O)NCC3CC3)O2)CC1` (centres undefined), for which the INHIBITION is -3.58%.

On to `COc1cccc(C(C(=O)O)N2CCC(Cn3cccn3)CC2)c1OC` (centres undefined), for which the INHIBITION is reported as 19.8%.

For `COc1cccc(CNc2c(C)cnc3c2c(=O)n(C)c(=O)n3C)c1`, the INHIBITION was found to be 48.1%.

Regarding `CN(C)C(=O)N1CCN(Cc2ccccc2)[C@@H]2CS(=O)(=O)C[C@@H]21`, the INHIBITION is -33.2%.

As to `O=C(Cn1cccn1)N1CCC(Oc2ccc(C(F)(F)F)cn2)CC1`, the INHIBITION is given as 40%.

In the case of `Cn1cccc1C(=O)N1CCN(Cc2cccnc2)c2ncccc2C1`, the INHIBITION was found to be 10.5%.

As to `COCC1Cn2nnc(-c3cnn(C)c3)c2CN1Cc1ccc(C)o1` (centres undefined), the INHIBITION came out at -1.12%.

With `Cc1nn(C)c(N(C)C)c1CNCCC(=O)NC1CCCC1`, the INHIBITION amounted to 64.8%.

Turning to `O=C(c1ccco1)N1CC[C@@H]2CN(C3CCOCC3)CCO[C@@H]2C1`, the INHIBITION came to 22.2%.

As for `CCc1ncc2c(n1)CN(c1nc(C)ccc1C(=O)O)C2`, the INHIBITION was 9.55%.

Take `CC(C)N(C)Cc1nnc2n1CCN(S(=O)(=O)C1CC1)CC2`: the INHIBITION is 29%.

`CCCC(=O)NCCc1cc(N2CCN(C(C)=O)CC2)nc(C2CC2)n1`: the INHIBITION is recorded as 46%.

Turning to `CCN1c2ccc(-c3cncn3CCCn3ccnc3C)cc2CC1C` (centres undefined), the INHIBITION was 36%.

For `O=C([C@H]1C[C@H]2OCC[C@H]2N(C(=O)c2ccnnc2)C1)N1CCCCO1`, the INHIBITION is given as 19.5%.

Consider `Fc1ccc(CNCc2nnc3n2CC(C(F)(F)F)CC3)cc1` (centres undefined), for which the INHIBITION stood at 63%.

Turning to `Cc1oncc1C(=O)NCC1(O)CCc2ccccc2C1` (centres undefined), the INHIBITION is listed as 67.1%.

`O=C(N1CCOCC1)[C@@]12CCO[C@@H]1CCN(Cc1ccccc1F)C2`: the INHIBITION is recorded as 36.3%.

As for `CC(=O)N1CCN(C(=O)NCc2cccnc2OC(C)C)CC1`, the INHIBITION was 48.2%.

Regarding `COc1ccc(NC(=O)N2CCCCC2c2ncc[nH]2)cc1` (centres undefined), the INHIBITION stood at 11.2%.

As to `Cc1nc[nH]c1CN1CCCC12CCN(c1ccccn1)CC2`, the INHIBITION was 20.9%.

For the compound `c1cncc(CC2CN(c3cccnc3)CCO2)c1` (centres undefined), the INHIBITION is recorded as -43%.

For the compound `O=C(NCc1nnc2n1CCC2)c1ccc(Br)s1`, the INHIBITION turned out to be 49.4%.

`CC(C)CN(CC(F)(F)F)S(=O)(=O)c1cc(C(N)=O)n(C)c1`: the INHIBITION was -36.4%.

For `Cc1cnn(CC2CCCN2C(=O)Cc2ccc(C)nc2)c1` (centres undefined), the INHIBITION is 17.4%.

Regarding `CN(C)CC(=O)N1CC2(CCN(C(=O)Nc3ccccc3)C2)C1`, the INHIBITION is reported as 0.112%.

For `CC(=O)NCCC(=O)NC(C)c1sc(-c2ccccc2F)nc1C` (centres undefined), the INHIBITION is recorded as 29.3%.

For the compound `CC(C)c1nc(CN(C)C(=O)c2ccc(CN3CCCCC3)cc2)cs1`, the INHIBITION was determined as 65.3%.

In the case of `Cc1cc(NCc2cccnc2)n2nc(C)cc2n1`, the INHIBITION was -10.4%.

For the compound `O=C(CCN1CCCCO1)N1CC[C@H](O)[C@@H](O)C1`, the INHIBITION amounted to 28.7%.

As for `O=C1NCCCCC1SCc1coc(-c2ccc(F)cc2)n1` (centres undefined), the INHIBITION came to 82.7%.

Regarding `CCOC(=O)N1CCN(c2nc(CCN)nc3sc(C)c(C)c23)CC1`, the INHIBITION turned out to be 90.7%.

On to `CN1CCOC(CNCCOc2ccc(C#N)cc2)C1` (centres undefined), for which the INHIBITION is listed as 71.1%.

As for `CN1C[C@@H](C(=O)NC(C)(C)C)[C@@]2(CCc3ccccc3C(=O)N2)C1`, the INHIBITION is on record as 16.5%.

As to `CO[C@H]1CC[C@H]2[C@H]1OCCN2C(=O)c1nn(C)c2ccccc12`, the INHIBITION is on record as 47.4%.

`CC(C)N1CC[C@H]2[C@H](C[C@@H](Cn3cccn3)N2c2nccs2)C1`: the INHIBITION is 54.4%.

On to `CCc1nsc(N2CCCN(C(=O)c3ccc(OC)cc3)CC2)n1`, for which the INHIBITION was 33.5%.

Regarding `CCCc1nc(NCCc2ccccc2)c2c(n1)c(C)nn2CC`, the INHIBITION worked out at 43.7%.

Turning to `CCn1cc(CN2CCCN(C(=O)C3(C)CCOCC3)CC2)cn1`, the INHIBITION is reported as 55.4%.

With `Cc1cc(N)n(-c2ccc3nnc(C)n3n2)n1`, the INHIBITION is recorded as 37.5%.

`CCc1nccn1C1CCCN(C(=O)CCCc2ccccn2)C1` (centres undefined): the INHIBITION amounted to -6.14%.

As for `O=C(CCc1cccs1)N1CCCC(N2CCNC2=O)C1` (centres undefined), the INHIBITION was determined as 11.6%.

Take `CN(C)C(=O)CN1CCCC12CCCN(c1ncc(F)cn1)C2` (centres undefined): the INHIBITION was 8.31%.

Regarding `Cc1ccccc1CS(=O)(=O)Cc1nc(C2CC2)no1`, the INHIBITION was found to be 9.16%.

`CCOCC(O)CN1CCN(C(=O)Cc2ccc3c(c2)CCC3)CC1` (centres undefined): the INHIBITION is 51.5%.
